# Reference: the supplement of paper PMC7801607
# Assays:
# CHO = experiment: % viability of CHO cells (MTT); higher = less toxic; settings: 48 h
# Procedure, shortened: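 Percent viability of CHO cells, relative to untreated cells, was read colorimetrically by tetrazolium (MTT) assay. Cells were seeded at 10^6 cells/well and treated for 48 h with compound at 2 or 20 µM in fresh medium.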
# HepG2-A16-CD81 = experiment: % inhibition of HepG2 viability (CellTiter-Glo); higher = more toxic; settings: 5 µM
# [1] = tested on: Plasmodium falciparum NF54 stage IV/V gametocytes; experiment: % inhibition of gametocyte viability (PrestoBlue); higher = more inhibition; settings: 48 h
# Procedure, shortened: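 Stage IV/V NF54 gametocytes were exposed to compound at 1 or 5 µM for 48 h at 37 °C under stationary, hypoxic conditions, then read by PrestoBlue fluorescence at 612 nm. The percent inhibition of gametocyte viability was normalised to vehicle and kill controls from one run.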
# [2] = tested on: Plasmodium falciparum NF54 asexual blood stage; experiment: % inhibition of asexual blood stage proliferation (pLDH); higher = more inhibition; settings: 72 h
# Procedure, shortened: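 Ring-stage cultures of Plasmodium falciparum NF54 at 1% haematocrit and 2% parasitaemia were treated with compound at 2 or 20 µM in 96-well plates and kept for 72 h at 37 °C under 4% CO2, 3% O2 and 93% N2. Parasite survival was measured by the parasite lactate dehydrogenase assay, read colorimetrically at 620 nm. Percent inhibition of asexual proliferation was calculated relative to control wells, and the screen was carried out on two separate occasions.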
# [3] = tested on: Plasmodium falciparum NF54 stage IV/V gametocytes; experiment: % inhibition of gametocyte viability (ATP bioluminescence); higher = more inhibition; settings: 24 h
# Procedure, shortened: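 Stage IV/V NF54 gametocytes were enriched on density gradients and seeded at 30,000 per well in 96-well plates with compound at 1 or 5 µM. Plates were incubated for 24 h at 37 °C. ATP was measured with the Promega BacTiter Glo bioluminescence system. Percent inhibition of gametocyte viability was normalised to DMSO and kill controls from a single run.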
# [4] = tested on: Plasmodium falciparum NF54 stage IV/V gametocytes; experiment: % inhibition of gametocyte viability (luciferase reporter); higher = more inhibition; settings: 48 h
# Procedure, shortened: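 Percent inhibition was normalised to controls from a single run. Stage IV/V gametocytes of the NF54-Pfs16-GFP-Luc line, at 2% gametocytaemia and 2% haematocrit, were exposed to compound at 1 or 5 µM for 48 h at 37 °C under stationary, hypoxic conditions. Luminescence was then read from 30 µL lysate mixed with 30 µL Promega luciferin substrate on a GloMax-Multi+ reader with 10 s integration.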
# [5] = tested on: Plasmodium berghei ANKA liver stage in HepG2-A16-CD81; experiment: % inhibition of liver stage parasite viability (luciferase); higher = more inhibition; settings: 5 µM; 48 h
# Protocol: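 Single-concentration screen of the MMV Pandemic Response Box. P. falciparum NF54 asexual blood stages: pLDH assay, 72 h at 37 °C, 2 and 20 µM, n=2. Stage IV/V gametocytes (NF54): luciferase reporter (NF54-Pfs16-GFP-Luc, 48 h), ATP bioluminescence (24 h) and PrestoBlue (48 h) at 1 and 5 µM, n=1. P. berghei liver stage (luciferase in HepG2-A16-CD81, 48 h post infection) at 5 µM, n=4. All normalised to DMSO and kill controls as % inhibition.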
# 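Wherever % inhibition of HepG2 viability (CellTiter-Glo) is given: HepG2-A16-CD81 hepatoma cells plated as in the liver-stage assay but without sporozoites, with DMSO wells as negative and 25 µM puromycin as positive control.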
Compound,% viability of CHO cells (CHO; 2 µM) [%],% viability of CHO cells (CHO; 20 µM) [%],% inhibition of HepG2 viability (HepG2-A16-CD81) [%],% inhibition of gametocyte viability ([1]; 1 µM) [%],% inhibition of gametocyte viability ([1]; 5 µM) [%],% inhibition of asexual blood stage proliferation ([2]; 2 µM) [%],% inhibition of asexual blood stage proliferation ([2]; 20 µM) [%],% inhibition of gametocyte viability ([3]; 1 µM) [%],% inhibition of gametocyte viability ([3]; 5 µM) [%],% inhibition of gametocyte viability ([4]; 1 µM) [%],% inhibition of gametocyte viability ([4]; 5 µM) [%],% inhibition of liver stage parasite viability [5] [%]
CC(C)c1ccc(COc2cccc(-c3cc(S(C)=O)c(C#N)c(=O)[nH]3)c2)cc1 (stereo unspecified),91,106,3.83,< 0,28.5,18,56.2,51.9,82.8,< 0,< 0,32.5
CCCCN1C[C@H](O)[C@@H](O)[C@H](O)[C@H]1CO,104,108,-0.43,< 0,1.8,18.5,43.4,3.94,< 0,< 0,< 0,10.9
Nc1nc2c(Cc3cccnc3)c[nH]c2c(=O)[nH]1,97.2,113,-4.71,26.1,24.3,2.83,19.8,< 0,< 0,< 0,< 0,27.7
COc1ccc(C(C)(C)C)cc1NC(=O)C(=O)c1ccc(OCCN2CCOCC2)c2ccccc12,97.6,130,1.14,12.9,26.4,29.2,23.5,< 0,< 0,6.49,< 0,15.1
CN(C)CCNC(=O)c1cccc2cccnc12,70.5,19.6,-1.05,< 0,< 0,9.84,-0.35,< 0,< 0,< 0,10.1,16.5
OC(Cn1cncn1)(Cn1cncn1)c1ccc(F)cc1F,76.1,-3.55,-1.31,< 0,< 0,-1.25,-5.32,< 0,< 0,< 0,< 0,19.2
O=C(Nc1ccc(F)cc1)c1nn(-c2ccccc2)c(=O)cc1Cl,110,106,2.98,30.6,81,35.1,98.7,2.79,5.32,29.4,91.6,3.89
NC(=O)c1cnc2ccc(S(=O)(=O)c3ccccc3)cc2c1Nc1ccc(O)cc1,228,58.1,6.05,< 0,< 0,29.7,56.5,< 0,< 0,< 0,< 0,53.1
C[C@H](NC(CC(=O)c1ccccc1C(F)(F)F)C(=O)O)c1ccccc1 (stereo partly specified),119,58.9,0.323,20.3,77.3,34.4,108,11.3,35.8,< 0,56.4,36.5
CC(C)(C)NC(=O)[C@@H]1C[C@@H]2CCCC[C@@H]2CN1C[C@@H](O)[C@H](Cc1ccccc1)NC(=O)[C@H](CC(N)=O)NC(=O)c1ccc2ccccc2n1,89,114,10.9,< 0,19.6,40,58.3,< 0,< 0,< 0,< 0,26.6
COc1ccc(OCc2ccc(COc3c(Cl)cccc3Cl)cc2)c(Cl)c1,99.5,100,-5.86,< 0,< 0,21.2,68.1,4.45,< 0,< 0,< 0,33.2
O=C1c2cccc3cccc(c23)C(=O)N1CC1CO1 (stereo unspecified),107,108,-6.3,7.65,8.86,22,66.9,< 0,< 0,< 0,3.81,14.1
CCOC(=O)/C=C/[C@H](C[C@@H]1CCNC1=O)NC(=O)[C@H](CC)n1cccc(NC(=O)c2cc(C)on2)c1=O,89,79.7,0.129,12,12.7,43.3,49.5,< 0,< 0,6.73,10.7,9.24
